# Screen size: about 360,000 compounds; about 2,300 (0.64%) were called active. This excerpt belongs to a sample that is enriched for actives. Unmarked numbers belong to inactive results. Rule as the data show it: active = inhibition mostly above about 40% (no sharp cut-off); inactive = mostly below about 27%.
# Target: Sentrin-specific protease 8 (Homo sapiens) (UniProt Q96LD8)
# Assay: blockers of SENP8 deneddylase activity – biochemical, fluorescence, Nedd8 protein substrate, uHTS, primary screen (AID 602440)
# Conditions: recombinant SENP8, Nedd8 substrate fluorescence; at 20 µM; active compounds read high
# Sentrin-specific protease 8 (Homo sapiens), sequence (Q96LD8 whole entry, looked up): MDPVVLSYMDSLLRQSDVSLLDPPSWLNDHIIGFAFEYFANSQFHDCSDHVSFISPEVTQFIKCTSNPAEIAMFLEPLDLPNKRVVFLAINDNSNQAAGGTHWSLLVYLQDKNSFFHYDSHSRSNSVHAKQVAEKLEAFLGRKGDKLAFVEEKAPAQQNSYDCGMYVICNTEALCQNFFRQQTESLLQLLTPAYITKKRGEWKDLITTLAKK
row,Compound,inhibition
1,O=C(NC1=CC(=O)c2ccccc2C1=O)c1ccccc1,44.7% (active)
2,CN(C)c1ccc(/C=C2\NC(=S)N(Cc3ccccc3)C2=O)cc1,46.7% (active)
3,COc1cc2[nH]c(=S)n(Cc3ccc(C)o3)c(=O)c2cc1OC,20%
4,NCCCCC(C(=O)O)N(C(=O)OCc1ccccc1)C(=O)OCc1ccccc1 (stereo not given),15.2%
5,CCCCC1=CC2=CC(=O)C(C)(OC(=O)CC)C(=O)C2=CN1CCCOC(C)C (stereo not given),-190%
6,CCOc1ccc(NC(=O)CCNC(=O)c2ccc(Br)cc2)cc1,0.3%
7,CCc1ccccc1NC1c2ccccc2C(=O)N1c1cccnc1 (stereo not given),41% (active)
8,O=C(O)CN1C(=O)CC(Cc2ccccc2)C1=O (stereo not given),3.4%
9,O=C(/C=C/c1ccc([N+](=O)[O-])o1)NNC(=O)c1ccc(F)cc1,19.8%
10,CCn1c(C)nc2c1C(=O)c1ccccc1C2=O,53.2% (active)
11,Oc1c(CN2CCOCC2)ccc(CN2CCOCC2)c1O,79% (active)
12,COC(=O)c1ccc(S(=O)(=O)N(CCO)Cc2ccccc2)n1C,21.1%
13,O=C1NC(c2ccccc2)CCC1(Cl)Cl (stereo not given),14.1%
14,COc1cccc(N2C(=O)CC(N3CCc4ccccc4C3)C2=O)c1 (stereo not given),11.5%
15,CCCC1CCC(=NNC(=S)NCCc2ccccc2)CC1 (stereo not given),45.2% (active)
16,Cc1c(C(=O)N(Cc2ccccc2)Cc2cccnc2)cnn1-c1ccc(F)cc1,7.4%
17,CC(C)CN1CCC1(C)C(=O)Nc1ccc(OC(F)F)cc1 (stereo not given),5.2%
18,Cc1[nH]n(C)c(=O)c1N=Nc1ccc(S(C)(=O)=O)cc1,28.1%
19,CCN(CC)C(=O)CCC(=O)Nc1ccc(C(=O)OC)cc1,51.9% (active)
20,CC1CCCC(NC(=O)c2cccc(N3CCCC3=O)c2)C1C (stereo not given),-12.1%
21,Cc1cc(NS(=O)(=O)c2ccccc2)no1,11.5%
22,c1coc(-c2nc3nc4ccccc4n3nc2-c2ccco2)c1,106% (active)
23,COc1ccc(-c2c(NC(=O)c3ccco3)oc3ccc(Cl)cc3c2=O)cc1,-71.5%
24,Cc1cc(C)cc(NC(=O)CCN2C(=O)c3ccccc3C2=O)c1,8.2%

row,Compound,inhibition
1,O=C(c1cc2cc(Br)cc(Br)c2oc1=O)N1CCOCC1,-4.2%
2,CS(=O)(=O)N(CC(=O)N1CCc2ccccc2C1)c1ccc(Br)cc1,6.5%
3,Cc1ccc(N=Nc2c(C)[nH]n(-c3ccccc3)c2=O)cc1,35.1% (active)
4,O=C(CNCc1ccc(Cl)cc1)Nc1cccc(C(=O)O)c1,23%
5,CN(c1ccc(C(=O)N2CCc3ccccc3C2)cc1)S(C)(=O)=O,43.9% (active)
6,COc1ccc(C(=O)Oc2ccc(-c3nnco3)cc2)cc1S(=O)(=O)N1CCOCC1,20.2%
7,COc1ccc(N(CC(=O)NCCSCc2cccc(Cl)c2)S(C)(=O)=O)cc1,16.9%
8,Cc1n[nH]c(C)c1S(=O)(=O)N1CCCC(C(=O)Nc2ccc(Br)cc2)C1 (stereo not given),13.4%
9,COc1ccc(S(=O)(=O)/N=C2\C=C(NS(=O)(=O)c3ccccc3)C(=O)c3ccccc32)cc1,70% (active)
10,CCOC(=O)c1ccc(N2C(=O)CC(N3CC(C)OC(C)C3)C2=O)cc1 (stereo not given),14%
11,COc1ccc(NC(=O)N2CCCC(c3nc(-c4ccc(F)cc4)no3)C2)cc1 (stereo not given),9.6%
12,Cc1cc(-c2ccccc2)nc(N2CCC(C(=O)NC34CC5CC(CC(C5)C3)C4)CC2)n1,-325%
13,CC1CCN(c2ccc3c(c2)S(=O)(=O)c2cc(C(=O)O)ccc2C3=O)CC1,-15.6%
14,CCOC(=O)c1sc2nc(C)nc(Nc3ccc(OC)c(OC)c3)c2c1C,-82.2%
15,COCC1CCCN(Cc2cn[nH]c2-c2cc3ccccc3o2)C1 (stereo not given),9.9%
16,COc1ccc2c(c1)C(C)=CC(C)(C)N2C(=O)Nc1ccccc1,-486%
17,O=C(Nc1ccc(C(=O)NCc2ccccc2Cl)cc1)C1=CSCCO1,-35.3%
18,O=C(CSc1ccc([N+](=O)[O-])cn1)Nc1ccc(N2CCOCC2)cc1,37.7%
19,CCN(CC)CCCNC(=O)CCn1nc(-c2ccc(Cl)cc2)ccc1=O,13.2%
20,CCc1nnc(NC(=O)CSc2nc3ccccc3c(=O)n2CCCOC)s1,23.2%
21,O=[N+]([O-])c1ccc(N2CCN(S(=O)(=O)c3ccc4ccccc4c3)CC2)cc1NCc1ccco1,28.5%
22,CS(=O)(=O)c1ccc(C(=O)OCC(=O)NNC(=O)COc2ccc(Cl)cc2)cc1,11.8%
23,Cc1oc2c(c1C(=O)N1CCOCC1)C(=O)c1ccccc1C2=O,61.3% (active)
24,Cc1ccc(NC(=O)COC(=O)CN2CCSC2=O)cc1F,14.3%

row,Compound,inhibition
1,CCn1c(O)c(N=NC(=O)c2cccc(S(=O)(=O)N3CCCCC3)c2)c2ccccc21,28%
2,CCOC(=O)C(=O)Nc1nc(-c2ccccc2)c(CC)s1,16.8%
3,CC(=O)N/C(=C\c1ccc(F)cc1)C(=O)NC(Cc1ccccc1)C(=O)O (stereo not given),2.6%
4,CC(C)(C)NC(=O)NC(=O)COC(=O)C1(C)CC1(Cl)Cl (stereo not given),12.9%
5,Cc1ccc(NC(=O)CN(C)C(=O)c2cccc(S(=O)(=O)N3CCCC3)c2)cc1,18.7%
6,Cc1nc2ccccc2n1CC(O)c1ccccc1 (stereo not given),0.7%
7,FC(F)(F)c1cc(C(F)(F)F)c2ccc(N3CCN(c4ccccc4)CC3)nc2n1,-2.9%
8,Cc1ccc(C(=O)c2ccc(N3CCN(C)CC3)c([N+](=O)[O-])c2)cc1,47.4% (active)
9,CC(NC(=O)C1CCC(CNc2c(N3CCOCC3)c(=O)c2=O)CC1)c1ccccc1 (stereo not given),9.1%
10,O=S1(=O)CCN2C(=N1)SC1=C2CCN(Cc2ccccc2)C1,21.1%
11,O=c1[nH]c2ccccc2s1,44.5% (active)
12,CCCc1ccc(C(=O)COC(=O)CN2C(=O)NC3(CCCCC3C)C2=O)cc1 (stereo not given),9.6%
13,O=C(NC(=S)N1CCc2ccccc21)c1ccco1,11.3%
14,CC(CCn1cccn1)NC(=O)CCc1nnc(CCc2ccccc2)o1 (stereo not given),7.6%
15,Cc1ccc(C(=O)OC2CCCN(C)C2)cc1 (stereo not given),8.1%
16,Nc1nnn(CC(=O)N/N=C/c2ccccc2)n1,-8.5%
17,CCC(=O)N1CCC(C(N)=O)(N2CCCCC2)CC1,23.1%
18,CCS(=O)(=O)Nc1ccc(C(=O)NCCSc2ccccc2)cc1,23.1%
19,COc1cc(N2CCCC2)c(OC)cc1/C=C(/C#N)c1cccc(Br)c1,75.3% (active)
20,CCOC(=O)C(CC)Sc1ncnc2c1nnn2-c1ccc(F)cc1 (stereo not given),40.3% (active)
21,O=C(NC1CCN(S(=O)(=O)c2ccc(F)cc2)CC1)c1ccccc1,15.3%
22,COc1ccc2c(Cl)c(-c3nnco3)sc2c1,-37.1%
23,CCOC(=O)c1ccc2c(c1)nc(C)n2CC,17.4%
24,CC(C)(C)c1cc(P(=O)(c2ccccc2)c2ccccc2)ccc1O,20.7%

row,Compound,inhibition
1,Cc1ccc(S(=O)(=O)n2oc(=O)c(C3CCCCC3)c2N)cc1,7.6%
2,COc1ccc(OC)c(NC(=O)c2cccc(S(=O)(=O)N3CCN(C(C)=O)CC3)c2)c1,13.3%
3,COC(=O)c1ccc(C2C3=C(Nc4nnnn42)c2ccccc2OC3)cc1 (stereo not given),-273%
4,CCCN=C1NC(=O)C(CC(=O)NCCc2ccc(OC)c(OC)c2)S1 (stereo not given),16.5%
5,CCOc1ccc(NC(=O)c2cccc3c2C(=O)N(CC2CCCO2)C3)cc1 (stereo not given),5.6%
6,O=C(CN1CCN(c2ccc(O)cc2)CC1)Nc1ccc(-c2ccccc2)cc1,23.2%
7,O=C(COC(=O)c1ccc([N+](=O)[O-])o1)NC12CC3CC(CC(C3)C1)C2,35.1% (active)
8,COCCCNC(=O)CNC(=S)N(Cc1cc(OC)c(OC)c(OC)c1)C1CCCC1,4.9%
9,O=C(CN(C(=O)c1csnn1)c1cccc(F)c1)NCc1ccc(F)cc1,8.3%
10,O=C1CC(c2ccccc2)=NN1c1ccc([N+](=O)[O-])cc1,71.2% (active)
11,CC(C)N(C(=O)[C@H]1C[C@H](CC(=O)NC(C)(C)C)C(=O)N2CCc3c([nH]c4ccc(Cl)cc34)[C@]12C)C(C)C,19%
12,CN1CCN(CC(=O)C23CC4CC(CC(C4)C2)C3)CC1,8%
13,COc1ccc(NS(=O)(=O)c2cc(NC(=O)CC(=O)c3ccc([N+](=O)[O-])cc3)ccc2C)cc1,6.3%
14,O=C(CCNS(=O)(=O)c1ccccc1)NCCSc1ccc(Br)cc1,9%
15,O=C(NCc1ccccc1Cl)NC(=O)c1csc([N+](=O)[O-])c1,6.1%
16,Cn1c(N)c(C(=O)COC(=O)C23CC4CC(CC(C4)C2)C3)c(=O)n(C)c1=O,12%
17,COc1ccc(C(=O)NN2C(=O)C3C(c4ccccc4)C=CC(c4ccccc4)C3C2=O)cc1 (stereo not given),7%
18,O=C(CCC1CCCC1)N=C1SC2CS(=O)(=O)CC2N1Cc1ccccc1 (stereo not given),8.9%
19,COc1ccccc1S(=O)(=O)c1c(C)cc(C)[nH]c1=O,-5.8%
20,Cc1ccc2nc(Nc3ncc4c(n3)CC(C)(C)CC4=O)nc(C)c2c1,-28.2%
21,Nc1ccc2nc3c(=O)[nH]c(=S)[nH]c3nc2c1,46.9% (active)
22,COC(=O)C1=C(C(=O)c2ccc(C)cc2)C(c2ccccc2)n2nnnc2N1 (stereo not given),44.3% (active)
23,CNC(=O)C[C@H]1C(=O)N(Cc2ccccc2)C[C@@H]1CSC,-6.3%

# From PubChem BioAssay AID602440 (Sanford-Burnham Center for Chemical Genomics, 2012)
